Only some compounds are listed: those with a hit (about 4% of all), similar ones and a draw of the others.
CCHFV vOTU inh: CCHFV vOTU protease inhibition; Pep-AMC fluorescence; 370,000 compounds, 0.55% hits; inhibition, % at 11.5 µM; note: 0% = vehicle wells with enzyme and 100% = no enzyme wells
MazEF act: MazEF (E. coli) toxin RNase activation. P0AE70. FAM/BHQ RNA-DNA oligo cleavage fluorescence, 5 h. activation, % at 20 µM. 350,000 compounds, 0.32% hits; in the data active = activation above about 50%
Target sequence (P0AE70 whole entry, looked up): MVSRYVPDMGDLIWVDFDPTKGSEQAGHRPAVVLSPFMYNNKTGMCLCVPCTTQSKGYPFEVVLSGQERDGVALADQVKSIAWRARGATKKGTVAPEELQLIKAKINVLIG
FBA Mtb inh: inhibitors of M. tuberculosis fructose-bisphosphate aldolase; AID 588726; inhibition, % at 1 µM; P9WQA3; 360,000 compounds, 2.3% hits; purified M. tuberculosis FBA, fluorescence read-out; in the data active = inhibition above about 27%;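 note: 0% = vehicle and 100% = reference inhibitor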
Target sequence (P9WQA3 whole entry, looked up): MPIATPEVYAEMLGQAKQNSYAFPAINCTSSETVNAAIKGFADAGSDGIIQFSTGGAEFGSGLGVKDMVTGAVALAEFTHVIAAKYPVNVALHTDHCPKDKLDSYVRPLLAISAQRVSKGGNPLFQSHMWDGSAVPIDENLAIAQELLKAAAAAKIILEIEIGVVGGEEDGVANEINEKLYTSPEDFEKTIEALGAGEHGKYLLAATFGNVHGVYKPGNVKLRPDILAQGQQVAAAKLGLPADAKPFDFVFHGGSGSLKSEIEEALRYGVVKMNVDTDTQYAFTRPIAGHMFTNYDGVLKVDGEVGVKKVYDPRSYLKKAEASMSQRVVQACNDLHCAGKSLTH
Mtb betalactam: beta-lactam sensitization of Mtb H37Rv; M. tuberculosis H37Rv growth with meropenem, percent inhibition; inhibition, % at 25 µM; 330,000 compounds, 0.27% hits; AID 434955; call rule not given here;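 note: growth measured after seven days incubation then overnight dye step; 0% = bacteria only wells and 100% = bacteria with antibiotic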
GDH-TPI inh: GDH-TPI coupled enzyme inhibition counter-screen; AID 588335; GDH-TPI coupled enzyme counterscreen, NADH absorbance; inhibition, % at 4.8 µM; 360,000 compounds, 1.2% hits;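 note: 0% = DMSO wells and 100% = wells lacking the enzyme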
* hit, by the source's call; ? = inconclusive; . = not tested or not shown; + = active, no number. Cut-off read from the data, not from the text of the source, unless noted: active = inhibition above about 30%; inactive = the rest.

SMILES	CCHFV vOTU inh	MazEF act	FBA Mtb inh	Mtb betalactam	GDH-TPI inh
CC(C)c1ccc(C(C)NCCS(=O)(=O)c2ccc(Br)cc2)cc1 (stereo not given)	34.9*	0.6	2.3	91.2	-0.3
Cc1ccc(C(C(=O)NCC2CCCO2)N(C(=O)c2snc(C(N)=O)c2N)c2ccc(F)cc2)o1 (stereo not given)	-2.4	3.6	9.1	-4.1	5.5
Cc1ccc(/C=N/NC(=O)c2ccc3nc[nH]c3c2)o1	21.8	3.8	2.2	3.4	62.8*
COc1ccc(C2Nc3ccccc3NC3=C2C(=O)CC(C)(C)C3)c(OC)c1OC (stereo not given)	6.3	1.1	-3.9	9.0	7.7
O=C(Nc1ccc2c(c1)OCO2)C1CC(=O)N(c2ccc(F)cc2)C1 (stereo not given)	-9.5	15.3	-0.9	5.1	-1.5
CCC1CCc2c(sc3ncnc(N4CCOCC4)c23)C1 (stereo not given)	5.8	4.6	119.9*	15.7	-3.0
CC(C)(C)c1ccc(-n2nc(C#N)c(Cl)cc2=O)cc1	8.2	-2.8	4.0	.	8.2
Cc1cc(OCC(=O)NC(Cc2ccc(Cl)cc2)C(=O)O)c2c3c(c(=O)oc2c1)CCC3 (stereo not given)	-19.7	5.2	72.3*	-4.6	8.8
N#Cc1ccc(-c2cccnc2)nc1SCC(=O)c1ccccc1	13.4	+	-5.5	-3.2	29.7
Nc1c(C(=O)OCC2CCCO2)c2nc3ccccc3nc2n1Cc1cccs1 (stereo not given)	-135.7	2.6	163.1*	-4.9	22.5
COC(=O)[C@]12C[C@H](CC(=O)NCc3ccc(C)o3)C(=O)N(Cc3ccc(Cl)cc3Cl)C1=C[C@H](C(C)C)O[C@@H]2C1CC1	17.5	.	.	.	.
CC(C)(C)c1cc(C(F)(F)F)c(C#N)c(=O)[nH]1	-170.3	-6.4	119.5*	1.5	5.0
O=C(COC(=O)c1ccco1)Nc1nc2ccc([N+](=O)[O-])cc2s1	14.8	3.2	1.6	-4.0	33.8*
CCOC(=O)[C@@H](CCc1ccccc1)N[C@@H](C)C(=O)N1CCC[C@H]1C(=O)O	-1.9	.	.	.	.
COc1ccc(/C=C/S(=O)(=O)NCc2ccc(F)cc2)c(CNC(=O)OC(C)(C)C)c1	11.8	.	.	.	.
Nc1c(Cl)ncnc1N/N=C/c1ccncc1	3.3	1.9	-3.8	7.6	48.0*
CCc1ccc(C2C(C#N)=C(N)SC(N)=C2C#N)cc1	-2.0	-120.8	7.1	3.0	30.8*
COc1ccccc1NC(=O)OC1CCC12CCCCC2 (stereo not given)	2.1	.	.	.	.
COc1ccc(CNc2nc3nc(C)c(Cl)c(C)n3n2)cc1	-2.1	4.5	4.3	-2.2	6.1
CCC(C(=O)Nc1ccccc1N1CCCC1)c1ccccc1Cl (stereo not given)	7.2	.	.	.	.
O=C(Nc1nc2ccc(F)cc2s1)c1cccs1	-1.7	-11.7	3.2	32.8	40.2*
Cn1c2ccccc2c2c(C(=O)NCC3CCCO3)cn(C3CCCC3)c(=O)c21 (stereo not given)	.	-10.3	12.1	-8.2	11.9
CN1CCN(C2=CC3=CC(=C(C#N)C#N)CCC3CC2)CC1 (stereo not given)	.	.	-40.8	.	-2.2
CCOC(=O)c1c(-c2ccccc2)oc2ccc(OCC(=O)NNC(=O)CCCC(=O)O)cc12	-68.1	1.7	157.2*	13.5	5.0
Cc1c(C(=O)N/N=C/c2ccccn2)nnn1-c1nonc1N	-9.1	5.7	1.2	0.7	-5.2
SMILES	CCHFV vOTU inh	MazEF act	FBA Mtb inh	Mtb betalactam	GDH-TPI inh
COC(=O)N/N=C/c1cccs1	-5.3	4.4	1.6	0.3	-3.3
CCN(CC)c1ccc(/C=N/n2c(C)cc(C)cc2=O)cc1	6.2	1.5	-1.8	7.4	33.0*
N#CC(C(=O)Nc1ccc(Cl)c(Cl)c1)=C1Nc2ccccc2N1	7.1	4.7	6.8	2.9	32.5*
COc1ccccc1N1CCN(C(=O)/C=C/c2c(Cl)nc3ccccn23)CC1	9.0	16.5	0.3	4.8	47.4*
CCCCNC(=O)C[C@H]1C[C@@]2(C(=O)OC)C(=C[C@H](COCc3ccccc3)O[C@@H]2C)N(Cc2ccccc2)C1=O	-2.3	.	.	.	.
CCCCn1c(Cn2nc(C(=O)O)c3ccccc3c2=O)nc2cc(S(N)(=O)=O)ccc21	-0.8	6.0	3.2	-3.1	1.5
Cc1nc(NC(=O)c2oc3ccccc3c2C)sc1C(=O)N(C)C	0.8	5.7	-1.3	5.1	32.4*
O=[N+]([O-])c1ccccc1C(=Nc1ccccc1)c1c(O)cc(O)cc1O	11.8	3.3	0.1	.	32.4*
COc1ccccc1C(=O)N/C(=C/c1ccc2c(c1)OCO2)C(=O)Nc1ccc(C(=O)O)cc1	12.1	-7.8	14.8	-5.0	26.1
CCCCCn1nnnc1C1(C)CSCC(=O)N1Cc1ccco1 (stereo not given)	-5.8	.	.	.	.
Cc1ccc(N=Nc2c(O)n(CN3CCOCC3)c3ccccc23)cc1	.	56.7*	-5.1	44.8	9.2
COCc1[nH]nc2c1C(c1ccc(C)cc1)NC2=O (stereo not given)	-1.6	.	.	.	.
CCCCN(C)S(=O)(=O)c1ccc2[nH]c(=O)oc2c1	10.4	.	.	.	.
COc1cc(NC(=O)C2CCCN(S(=O)(=O)c3cccc4cccnc34)C2)cc(OC)c1 (stereo not given)	-0.1	.	.	.	.
CC(=O)Nc1cnc(-c2ccccc2C(C)=O)cn1	-7.0	.	0.4	.	7.1
COc1ccc2c(c1)oc(=O)c1cc(OC)ccc12	-52.9	-6.9	137.9*	1.0	-0.7
Cc1ccc2nc(-c3ccc(NC(=O)CSCC(=O)O)cc3)sc2c1	-86.4	7.9	199.3*	5.7	49.4*
COc1cc(-c2nnc(-c3ccccc3)o2)cc(OC)c1OC	0.1	3.7	7.7	56.6	11.1
CC(C)(C)OC(=O)NCc1ccc(CNC(=O)c2[nH]cnc2C(=O)Nc2ccccc2F)cc1	16.4	2.6	0.0	.	14.7
COc1ccc(-c2nc3ccccc3s2)cc1O	19.4	11.5	8.7	8.5	36.2*
COc1ccc(N/C=C2\C(=O)CCc3c2oc2cc(Cl)c(O)c(Cl)c32)cc1	-15.8	120.4*	-2.8	-1.1	3.6
CCN1CCCCC(NC(=O)c2cccc(C(F)(F)F)c2)C1=O (stereo not given)	-2.8	.	.	.	.
CCOC(=O)c1cc2c(=O)n3ccccc3nc2n(CCOC)c1=NC(=O)C(C)(C)C	-217.3	-8.7	+	8.6	-8.4
CN1CC=C2C(C#N)=C(N)C(C#N)(C#N)[C@H](c3cccs3)[C@H]2C1	.	-344.2	8.8	-10.1	12.8
COc1ccc2oc(C(=O)OCC(=O)N(Cc3ccccc3)C(C)C)c(C)c2c1	11.1	-4.2	16.9	-1.0	5.3
SMILES	CCHFV vOTU inh	MazEF act	FBA Mtb inh	Mtb betalactam	GDH-TPI inh
Cc1onc(-c2ccc(Cl)cc2)c1-c1ccn(S(=O)(=O)c2cccc(Cl)c2)n1	26.9	.	.	.	.
CC1Cc2ccccc2N1C(=O)c1nn(C)cc1Br (stereo not given)	-6.0	5.0	4.1	1.0	6.5
Clc1ccc(-c2nnc3n2-c2ccccc2SC3)cc1	-8.0	-32.3	-2.1	36.4	5.2
C=CCn1c(-c2ccc(OC)cc2)nc2nc3ccccc3nc21	-88.6	8.2	144.2*	3.4	30.6
Cn1nnnc1SCc1cn2cccnc2n1	-41.0	2.7	122.2*	-11.7	-6.0
Cc1ccc2nc(-c3ccc(NS(=O)(=O)c4ccc(F)c(F)c4)cc3)sc2c1	-55.8	1.7	+	16.9	27.8

Screening data from PubChem BioAssay.
